Common to all, as to assay: glycan array binding signal (z-score within array); higher = stronger binding
Experiment [1] relates to Neu5Ac(a2-3)Gal(b1-3)GlcNAc(b1-2)Man. Conditions: glycan notation: IUPAC condensed, linker removed. The procedure, abridged: (§1)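 Glycan array data came from 3228 arrays in the Consortium for Functional Glycomics database, and only arrays with an available protein sequence were kept. Glycan names were put into IUPAC-condensed notation, and columns mapping to the same glycan were averaged. The binding signal is a within-array Z-score, averaged across arrays of one protein sequence run at different concentrations or buffers and across linkers. A negative Z-score can be read as non-binding.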

The subject of experiment [2] is Neu5Ac(a2-3)Gal(b1-3)GlcNAc(b1-6)GalNAc. The settings on record: glycan notation: IUPAC condensed, linker removed; mutation: R125K. The procedure, abridged: as §1
Experiment [3] deals with Neu5Ac(a2-3)Gal(b1-3)GlcNAc. The settings on record: glycan notation: IUPAC condensed, linker removed. The procedure, abridged:
as §1

The test system of experiment [4] is Neu5Ac(a2-3)Gal(b1-3)[GlcNAc(b1-6)]GalNAc. The settings on record: glycan notation: IUPAC condensed, linker removed; mutation: R125K. In a few lines: as §1
In experiment [5] the test system is Neu5Ac(a2-3)Gal(b1-3)GlcNAc(b1-3)GalNAc. Conditions: glycan notation: IUPAC condensed, linker removed. In a few lines: as §1
The test system of experiment [6] is Neu5Ac(a2-3)Gal(b1-3)[Neu5Ac(a2-3)Gal(b1-4)]GlcNAc. Conditions: glycan notation: IUPAC condensed, linker removed. The procedure, abridged: as §1
The test system of experiment [7] is Neu5Ac(a2-3)Gal(b1-3)[Neu5Ac(a2-6)]GalNAc. Conditions: glycan notation: IUPAC condensed, linker removed. In a few lines:
as §1

Experiment [8] deals with Neu5Ac(a2-3)Gal(b1-3)GlcNAc6S. Conditions: glycan notation: IUPAC condensed, linker removed. The procedure, abridged:
as §1

For experiment [9], the system named is Neu5Ac(a2-3)Gal(b1-3)GlcNAc(b1-3)Gal(b1-4)GlcNAc. The settings on record: glycan notation: IUPAC condensed, linker removed. The procedure, abridged: as §1
The test system of experiment [10] is Neu5Ac(a2-3)Gal(b1-3)[Fuc(a1-4)]GlcNAc. The settings on record: glycan notation: IUPAC condensed, linker removed. In a few lines: as §1

Many of the other results were omitted from the sample, so the strongest signals are more common in it than they were.

Avaren (Actinomycete K97), sequence (chain, as listed by the source): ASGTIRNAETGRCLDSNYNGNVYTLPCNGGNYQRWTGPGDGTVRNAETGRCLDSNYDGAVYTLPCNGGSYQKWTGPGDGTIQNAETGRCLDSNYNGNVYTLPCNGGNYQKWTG
PILRa (Mus musculus), Q2YSF3, sequence (Q2YSF3 entry or part of it): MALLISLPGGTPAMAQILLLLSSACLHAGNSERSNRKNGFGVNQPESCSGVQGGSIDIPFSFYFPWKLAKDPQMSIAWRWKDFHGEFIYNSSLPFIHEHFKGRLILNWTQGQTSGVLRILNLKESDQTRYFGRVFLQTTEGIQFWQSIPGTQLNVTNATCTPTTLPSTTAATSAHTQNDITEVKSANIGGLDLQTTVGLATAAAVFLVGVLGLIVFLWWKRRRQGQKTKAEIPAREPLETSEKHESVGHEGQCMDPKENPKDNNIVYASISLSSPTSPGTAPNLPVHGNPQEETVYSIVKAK
SRLC (Mus musculus), Q8VIF6, sequence (Q8VIF6 other isoform, or with tags, fused parts or gaps): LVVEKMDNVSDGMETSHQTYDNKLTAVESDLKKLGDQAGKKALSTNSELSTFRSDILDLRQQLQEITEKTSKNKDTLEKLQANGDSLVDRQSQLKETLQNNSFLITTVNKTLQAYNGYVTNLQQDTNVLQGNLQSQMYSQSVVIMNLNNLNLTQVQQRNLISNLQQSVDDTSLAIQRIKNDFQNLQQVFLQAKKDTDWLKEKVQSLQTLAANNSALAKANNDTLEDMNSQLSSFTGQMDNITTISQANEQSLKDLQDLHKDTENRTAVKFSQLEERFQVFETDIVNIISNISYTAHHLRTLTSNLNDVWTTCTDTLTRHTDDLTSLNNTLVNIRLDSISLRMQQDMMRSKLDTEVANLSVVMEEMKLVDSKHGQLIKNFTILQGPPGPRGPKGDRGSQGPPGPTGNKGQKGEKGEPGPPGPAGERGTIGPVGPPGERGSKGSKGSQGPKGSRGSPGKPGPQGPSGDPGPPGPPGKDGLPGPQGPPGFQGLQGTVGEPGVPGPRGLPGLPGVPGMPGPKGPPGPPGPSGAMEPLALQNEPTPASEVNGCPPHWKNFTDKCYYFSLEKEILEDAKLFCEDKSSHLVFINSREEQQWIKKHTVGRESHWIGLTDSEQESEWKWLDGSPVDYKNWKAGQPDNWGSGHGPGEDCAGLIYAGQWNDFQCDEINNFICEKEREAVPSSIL
PILRb (Mus musculus), Q2YSF2, sequence (Q2YSF2 entry or part of it): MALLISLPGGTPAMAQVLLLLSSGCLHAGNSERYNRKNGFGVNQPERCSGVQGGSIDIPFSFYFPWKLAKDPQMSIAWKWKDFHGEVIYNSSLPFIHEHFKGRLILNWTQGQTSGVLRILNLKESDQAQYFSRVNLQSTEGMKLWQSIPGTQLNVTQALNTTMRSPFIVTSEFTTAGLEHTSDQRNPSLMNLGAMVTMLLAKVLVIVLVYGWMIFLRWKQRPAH
Neurocan (Homo sapiens), O14594, sequence (O14594 other isoform, or with tags, fused parts or gaps): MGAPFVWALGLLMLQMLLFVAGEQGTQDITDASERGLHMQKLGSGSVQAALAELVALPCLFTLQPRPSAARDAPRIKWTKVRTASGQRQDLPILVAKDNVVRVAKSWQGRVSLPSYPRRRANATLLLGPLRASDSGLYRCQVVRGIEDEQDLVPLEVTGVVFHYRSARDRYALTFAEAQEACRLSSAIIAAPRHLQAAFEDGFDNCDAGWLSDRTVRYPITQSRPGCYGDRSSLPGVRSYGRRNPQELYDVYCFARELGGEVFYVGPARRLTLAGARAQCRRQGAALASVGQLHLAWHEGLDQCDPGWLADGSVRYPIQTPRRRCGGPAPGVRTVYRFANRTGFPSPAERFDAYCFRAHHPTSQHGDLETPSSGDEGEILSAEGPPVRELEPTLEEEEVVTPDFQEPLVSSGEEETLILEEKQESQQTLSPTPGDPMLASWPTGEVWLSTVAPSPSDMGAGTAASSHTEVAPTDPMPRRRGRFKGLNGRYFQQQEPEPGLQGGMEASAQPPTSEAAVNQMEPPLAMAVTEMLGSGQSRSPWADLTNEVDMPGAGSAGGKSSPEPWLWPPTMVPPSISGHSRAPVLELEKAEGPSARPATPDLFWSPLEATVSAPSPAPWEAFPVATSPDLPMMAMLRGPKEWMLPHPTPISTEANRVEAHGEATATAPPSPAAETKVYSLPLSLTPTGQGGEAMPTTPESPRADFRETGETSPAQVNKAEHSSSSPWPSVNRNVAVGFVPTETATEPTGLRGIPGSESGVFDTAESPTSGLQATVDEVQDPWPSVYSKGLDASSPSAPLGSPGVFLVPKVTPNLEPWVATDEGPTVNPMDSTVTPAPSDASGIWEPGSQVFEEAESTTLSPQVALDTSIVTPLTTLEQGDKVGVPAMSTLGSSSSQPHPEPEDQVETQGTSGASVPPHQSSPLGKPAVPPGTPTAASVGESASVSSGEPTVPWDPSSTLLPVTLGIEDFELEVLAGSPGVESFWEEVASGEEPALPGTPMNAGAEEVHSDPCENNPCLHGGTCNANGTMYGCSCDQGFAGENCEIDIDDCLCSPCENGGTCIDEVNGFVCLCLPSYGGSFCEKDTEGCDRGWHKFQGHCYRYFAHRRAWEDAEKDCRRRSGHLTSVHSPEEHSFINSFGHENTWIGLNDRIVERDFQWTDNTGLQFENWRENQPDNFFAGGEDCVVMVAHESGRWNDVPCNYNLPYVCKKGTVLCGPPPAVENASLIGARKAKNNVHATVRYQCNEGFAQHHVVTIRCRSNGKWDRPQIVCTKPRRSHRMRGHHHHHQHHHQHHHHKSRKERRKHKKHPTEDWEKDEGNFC
Aggrecan (Rattus norvegicus), NP_071526, sequence (chain, as listed by the source): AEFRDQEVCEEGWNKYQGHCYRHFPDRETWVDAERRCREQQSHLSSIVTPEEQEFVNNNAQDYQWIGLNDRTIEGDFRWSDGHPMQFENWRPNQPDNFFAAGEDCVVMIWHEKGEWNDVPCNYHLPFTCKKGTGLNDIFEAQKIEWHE
C3b (Homo sapiens), P01024, sequence (P01024 23-667): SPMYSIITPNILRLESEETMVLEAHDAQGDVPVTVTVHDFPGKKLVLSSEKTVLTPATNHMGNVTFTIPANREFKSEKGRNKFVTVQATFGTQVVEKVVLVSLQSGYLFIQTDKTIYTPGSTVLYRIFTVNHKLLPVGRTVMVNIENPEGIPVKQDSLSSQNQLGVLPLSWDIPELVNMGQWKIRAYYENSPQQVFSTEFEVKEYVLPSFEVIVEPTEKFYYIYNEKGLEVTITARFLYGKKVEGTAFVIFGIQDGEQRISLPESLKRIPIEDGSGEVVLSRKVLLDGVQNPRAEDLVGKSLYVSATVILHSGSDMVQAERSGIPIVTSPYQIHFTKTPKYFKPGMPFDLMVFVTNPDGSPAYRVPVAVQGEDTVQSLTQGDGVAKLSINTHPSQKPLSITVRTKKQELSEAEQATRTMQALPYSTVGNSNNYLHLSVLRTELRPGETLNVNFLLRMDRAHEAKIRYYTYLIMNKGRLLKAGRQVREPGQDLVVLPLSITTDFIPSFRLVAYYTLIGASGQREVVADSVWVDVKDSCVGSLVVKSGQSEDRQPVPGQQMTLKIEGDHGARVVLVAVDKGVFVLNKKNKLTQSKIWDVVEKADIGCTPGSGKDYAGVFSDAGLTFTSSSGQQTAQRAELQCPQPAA
wLAT-1A (Homo sapiens), Q01650, sequence (Q01650 whole entry): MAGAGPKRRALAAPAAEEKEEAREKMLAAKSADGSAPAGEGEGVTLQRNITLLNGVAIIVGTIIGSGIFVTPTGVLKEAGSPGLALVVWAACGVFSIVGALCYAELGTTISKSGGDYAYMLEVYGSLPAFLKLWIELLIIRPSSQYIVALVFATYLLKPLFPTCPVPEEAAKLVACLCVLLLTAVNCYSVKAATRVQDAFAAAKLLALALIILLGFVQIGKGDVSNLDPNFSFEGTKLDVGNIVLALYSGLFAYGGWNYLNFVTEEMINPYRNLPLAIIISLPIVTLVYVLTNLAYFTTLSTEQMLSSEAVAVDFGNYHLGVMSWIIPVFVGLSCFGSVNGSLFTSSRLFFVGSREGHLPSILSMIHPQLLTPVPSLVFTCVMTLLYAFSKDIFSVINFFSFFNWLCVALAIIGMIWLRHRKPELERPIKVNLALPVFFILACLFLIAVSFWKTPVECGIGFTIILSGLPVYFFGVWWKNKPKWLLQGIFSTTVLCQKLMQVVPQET

As to Siglec-8 (Homo sapiens), Q9NYZ4, the “glycan array binding signal (z-score)” value is 1.28 in [1], 0.063 in [2], -0.024 in [3] (mutation: R125K) and -0.157 in experiment [4]. Consider wLAT-1A (Homo sapiens), Q01650, for which, in experiment [3], the “glycan array binding signal (z-score)” value was -0.345. As for PILRb (Mus musculus), Q2YSF2, in experiment [5], the “glycan array binding signal (z-score)” value was -0.463.

For C3b (Homo sapiens), P01024, in experiment [6], the “glycan array binding signal (z-score)” value was -0.041. With SRLC (Mus musculus), Q8VIF6, the “glycan array binding signal (z-score)” value in experiment [7] was -0.214. For the substance PILRa (Mus musculus), Q2YSF3, the “glycan array binding signal (z-score)” value in experiment [8] is -0.412; in experiment [7] it was 3.58.

Regarding Neurocan (Homo sapiens), O14594, the “glycan array binding signal (z-score)” value in experiment [3] was found to be 2.76. In the case of Avaren (Actinomycete K97), the “glycan array binding signal (z-score)” value in experiment [9] is -0.128; in [7] it was -0.174.

For the substance Aggrecan (Rattus norvegicus), NP_071526, the “glycan array binding signal (z-score)” value in [10] is -0.038.

For the origin of these results see the supplement of paper PMC8728848.
